Test results taken from article PMC5540273 (PLoS ONE, 2017).

How the values were obtained:
Details in all cases: concentration: 1 μM, replicates: in singlicate; n = 1
JNK2 = system: T1, JNK2
T1 construct: gene MAPK9

JNK3 = system: T2, JNK3
T2 construct: gene MAPK10

KIT-autoinhibited = system: KIT-autoinhibited
KIT = system: KIT
LATS1 = system: LATS1
LATS2 = system: LATS2
LCK = system: LCK
LIMK1 = system: LIMK1
LIMK2 = system: LIMK2
LKB1 = system: T3, LKB1
T3 construct: gene STK11

LOK = system: T4, LOK
T4 construct: gene STK10

LRRK2 = system: LRRK2
LTK = system: LTK
LYN = system: LYN
LZK = system: T5, LZK
T5 construct: gene MAP3K13

MAK = system: MAK
MAP3K15 = system: MAP3K15
MAP3K1 = system: MAP3K1
MAP3K2 = system: MAP3K2
MAP3K3 = system: MAP3K3
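Further: KINOMEscan kinase panel screen.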

SMILES	%Inh (JNK2) [%]	%Inh (JNK3) [%]	%Inh (KIT-autoinhibited) [%]	%Inh (KIT) [%]	%Inh (LATS1) [%]	%Inh (LATS2) [%]	%Inh (LCK) [%]	%Inh (LIMK1) [%]	%Inh (LIMK2) [%]	%Inh (LKB1) [%]	%Inh (LOK) [%]	%Inh (LRRK2) [%]	%Inh (LTK) [%]	%Inh (LYN) [%]	%Inh (LZK) [%]	%Inh (MAK) [%]	%Inh (MAP3K15) [%]	%Inh (MAP3K1) [%]	%Inh (MAP3K2) [%]	%Inh (MAP3K3) [%]
Cc1nc(N(C)[C@H]2CN(C(=O)CC#N)CC[C@H]2C)c2cc[nH]c2n1	0	0	0	0	7	13	0	0	16	0	0	0	0	0	0	9	0	10	10	7
COc1cc2ncn(-c3cc(OCc4ccc(S(C)(=O)=O)cc4)c(C(N)=O)s3)c2cc1OC [GW869979]	18	18	21	0	0	39	12	11	16	25	20	29	0	26	3	0	0	8	9	0
COc1cc2ncn(-c3cc(OCCCc4ccccc4)c(C(N)=O)s3)c2cc1OC [GSK205189]	21	12	0	13	0	15	16	0	0	0	40	5	0	0	0	4	0	22	0	0
OCCCNc1nccc(-c2c(-c3cccc(C(F)(F)F)c3)nn3cc(C(F)(F)F)ccc23)n1 [GW630813]	13	15	13	2	0	0	0	0	12	16	0	0	4	0	43	16	0	0	0	0
Nc1n[nH]c2nnc(-c3ccccc3)c(-c3ccccc3)c12 [GW554060]	23	15	0	18	0	4	14	6	11	0	0	41	0	100	3	26	0	25	3	0
O=C(Nc1n[nH]c2cc(-c3ccccc3F)ccc12)C1CC1 [SB-733371]	16	15	0	10	27	0	6	0	0	30	1	0	0	0	0	0	32	0	0	22
O=C(Nc1n[nH]c2nc(-c3ccccc3)c(Br)cc12)C1CC1 [SB-708998]	0	0	9	31	0	0	23	19	12	0	0	29	4	3	0	12	3	0	7	4
Cc1cccc(-c2cc(-c3c[nH]nc3-c3ccccn3)ccn2)c1 [GW679395]	66	73	0	35	0	3	78	0	13	0	0	10	4	0	12	33	0	5	6	0
COc1ccc(Nc2nccc(N3CCC(NS(=O)(=O)c4ccc(NC(C)=O)cc4)C3)n2)cc1 (centres unmarked) [GSK1379729]	0	0	0	9	0	0	23	14	10	0	14	28	8	3	0	30	11	15	0	0
COc1cc(Nc2nccc(N3CCC(NC(=O)C4COc5ccccc5O4)C3)n2)cc(OC)c1OC (centres unmarked) [GSK1379761]	22	7	0	22	3	0	31	0	4	27	0	0	38	19	58	44	0	2	10	0
COc1ccc(-c2cc3c(C)nc(N)nc3n([C@H]3CC[C@H](OCCO)CC3)c2=O)cn1	0	0	0	7	26	11	0	13	0	40	9	0	9	0	0	0	0	0	0	0
CCC(=O)c1c(-c2ccccc2)c2cc(Cl)ccc2c(=O)n1Cc1cc(S(C)(=O)=O)n(CC(N)=O)n1	99	99.2	4	6	0	0	3	0	0	37	0	8	0	7	0	15	0	0	0	0
COC(=O)c1c(-c2ccccc2)c2cc(C)ccc2c(=O)n1Cc1ccccc1	32	48	0	75	0	0	0	5	0	0	0	0	0	7	0	0	0	0	0	0
O=C(NCc1cccs1)c1cc(C(=O)c2c(Cl)cccc2Cl)c[nH]1 [GW823670]	0	0	4	0	0	0	0	6	0	49	21	0	11	1	0	0	0	0	0	0
CCc1nc(-c2cccc(C)c2)c(-c2ccncc2)s1	76	90.3	0	42	4	0	24	0	0	35	0	0	0	12	0	0	0	0	0	0
Nc1n[nH]c2ncc(-c3ccccc3)cc12 [SB-517081]	14	5	13	83	0	0	7	0	9	0	0	0	0	0	0	17	0	6	15	0
COc1cc2ncn(-c3cc(OCc4ccncc4Br)c(C(N)=O)s3)c2cc1OC [GW854278]	5	5	5	24	22	0	25	0	8	0	87	0	7	4	0	2	0	65	20	1
COc1cc2nccc(Nc3cccc(Oc4ccccc4)c3)c2cc1OC.Cl [GW284543]	31	0	0	15	10	0	51	0	0	0	0	48	0	0	0	12	0	0	0	0
CCCC(=O)Nc1n[nH]c2ncc(-c3cccc4ccccc34)cc12 [SB-642057]	21	0	0	12	0	25	20	9	0	0	0	0	0	0	0	22	0	7	2	0
